From the supplement of paper PMC11732987, “Enantioselective OTUD7B fragment discovery through chemoproteomics screening and high-throughput optimisation” (Communications Chemistry, 2025)

Tests used:
Experiment in all cases: log2 ratio of Biotin-Ahx-Ub-VS probe labelling (fragment/DMSO); higher = less target engagement (more negative = stronger competition), active = hit call of the paper (q ≤ 0.05, log2 ratio ≤ -1)
Details in all cases: compound concentration: 200 uM; treatment time: 3 h
USP42 = molecular target: T1, USP42 (UniProt Q9H9J4)
T1 sequence (whole entry): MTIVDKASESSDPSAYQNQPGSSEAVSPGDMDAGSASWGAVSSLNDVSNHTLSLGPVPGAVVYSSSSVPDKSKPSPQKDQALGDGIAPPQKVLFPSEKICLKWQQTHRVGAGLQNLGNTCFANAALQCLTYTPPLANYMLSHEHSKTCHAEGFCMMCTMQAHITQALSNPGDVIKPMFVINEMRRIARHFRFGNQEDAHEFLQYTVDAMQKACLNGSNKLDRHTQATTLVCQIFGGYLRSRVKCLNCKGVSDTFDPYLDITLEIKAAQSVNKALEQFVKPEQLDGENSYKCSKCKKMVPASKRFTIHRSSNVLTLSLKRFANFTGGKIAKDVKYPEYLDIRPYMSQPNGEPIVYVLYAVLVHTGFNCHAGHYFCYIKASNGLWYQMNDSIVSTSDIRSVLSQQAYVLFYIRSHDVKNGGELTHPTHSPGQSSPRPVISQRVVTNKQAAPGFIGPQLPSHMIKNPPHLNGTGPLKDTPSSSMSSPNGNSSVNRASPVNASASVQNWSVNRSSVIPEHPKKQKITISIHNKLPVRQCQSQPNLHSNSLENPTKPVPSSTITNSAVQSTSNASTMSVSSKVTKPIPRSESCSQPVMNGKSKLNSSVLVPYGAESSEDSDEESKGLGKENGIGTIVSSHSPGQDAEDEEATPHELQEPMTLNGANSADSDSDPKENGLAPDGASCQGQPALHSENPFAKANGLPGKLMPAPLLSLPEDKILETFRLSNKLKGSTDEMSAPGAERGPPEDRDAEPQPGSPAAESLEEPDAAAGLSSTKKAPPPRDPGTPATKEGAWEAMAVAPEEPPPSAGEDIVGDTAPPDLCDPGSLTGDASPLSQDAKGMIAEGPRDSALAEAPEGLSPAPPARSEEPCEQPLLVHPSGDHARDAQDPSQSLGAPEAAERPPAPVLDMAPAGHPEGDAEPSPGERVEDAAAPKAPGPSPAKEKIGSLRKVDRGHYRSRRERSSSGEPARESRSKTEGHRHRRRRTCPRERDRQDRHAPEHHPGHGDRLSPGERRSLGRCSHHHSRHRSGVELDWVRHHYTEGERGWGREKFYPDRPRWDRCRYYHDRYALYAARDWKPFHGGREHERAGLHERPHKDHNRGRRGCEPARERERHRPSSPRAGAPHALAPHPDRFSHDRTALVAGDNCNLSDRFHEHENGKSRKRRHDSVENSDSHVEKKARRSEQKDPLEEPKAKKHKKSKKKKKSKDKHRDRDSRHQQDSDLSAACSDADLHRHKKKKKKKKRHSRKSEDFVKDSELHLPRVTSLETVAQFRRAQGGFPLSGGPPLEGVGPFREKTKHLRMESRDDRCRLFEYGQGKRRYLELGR
Procedure, shortened: (§1)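 HEK293T lysate, 495 µg per sample in Tris/CHAPS/IGEPAL buffer with protease inhibitors, was treated in triplicate with fragment at 200 µM or vehicle for 3 h and then with Biotin-Ahx-Ub-VS at 0.5 µM final for 1 h. Labelled DUBs were NeutrAvidin-enriched, digested with LysC and trypsin, and run by diaPASEF LC-MS/MS. Spectronaut label-free quantities were global-median-normalised, and values are average log2 fragment/vehicle ratios by unpaired t-test on proteins with ≥2 unique peptides.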

USP46 = USP46 (UniProt P62068)
USP46, sequence (P62068 whole entry): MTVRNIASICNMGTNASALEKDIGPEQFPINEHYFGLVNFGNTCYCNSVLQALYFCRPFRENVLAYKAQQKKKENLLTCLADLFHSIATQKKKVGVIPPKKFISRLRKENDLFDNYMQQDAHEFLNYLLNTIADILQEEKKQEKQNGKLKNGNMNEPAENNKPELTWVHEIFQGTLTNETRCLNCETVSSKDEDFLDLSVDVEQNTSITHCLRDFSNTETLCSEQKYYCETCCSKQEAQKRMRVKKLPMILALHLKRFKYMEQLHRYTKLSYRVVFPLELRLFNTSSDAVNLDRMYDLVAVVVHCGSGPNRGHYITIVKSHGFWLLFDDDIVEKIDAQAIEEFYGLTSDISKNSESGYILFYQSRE
Procedure, shortened: as §1

USP47 = molecular target: T2, USP47 (UniProt Q96K76)
T2 sequence (whole entry): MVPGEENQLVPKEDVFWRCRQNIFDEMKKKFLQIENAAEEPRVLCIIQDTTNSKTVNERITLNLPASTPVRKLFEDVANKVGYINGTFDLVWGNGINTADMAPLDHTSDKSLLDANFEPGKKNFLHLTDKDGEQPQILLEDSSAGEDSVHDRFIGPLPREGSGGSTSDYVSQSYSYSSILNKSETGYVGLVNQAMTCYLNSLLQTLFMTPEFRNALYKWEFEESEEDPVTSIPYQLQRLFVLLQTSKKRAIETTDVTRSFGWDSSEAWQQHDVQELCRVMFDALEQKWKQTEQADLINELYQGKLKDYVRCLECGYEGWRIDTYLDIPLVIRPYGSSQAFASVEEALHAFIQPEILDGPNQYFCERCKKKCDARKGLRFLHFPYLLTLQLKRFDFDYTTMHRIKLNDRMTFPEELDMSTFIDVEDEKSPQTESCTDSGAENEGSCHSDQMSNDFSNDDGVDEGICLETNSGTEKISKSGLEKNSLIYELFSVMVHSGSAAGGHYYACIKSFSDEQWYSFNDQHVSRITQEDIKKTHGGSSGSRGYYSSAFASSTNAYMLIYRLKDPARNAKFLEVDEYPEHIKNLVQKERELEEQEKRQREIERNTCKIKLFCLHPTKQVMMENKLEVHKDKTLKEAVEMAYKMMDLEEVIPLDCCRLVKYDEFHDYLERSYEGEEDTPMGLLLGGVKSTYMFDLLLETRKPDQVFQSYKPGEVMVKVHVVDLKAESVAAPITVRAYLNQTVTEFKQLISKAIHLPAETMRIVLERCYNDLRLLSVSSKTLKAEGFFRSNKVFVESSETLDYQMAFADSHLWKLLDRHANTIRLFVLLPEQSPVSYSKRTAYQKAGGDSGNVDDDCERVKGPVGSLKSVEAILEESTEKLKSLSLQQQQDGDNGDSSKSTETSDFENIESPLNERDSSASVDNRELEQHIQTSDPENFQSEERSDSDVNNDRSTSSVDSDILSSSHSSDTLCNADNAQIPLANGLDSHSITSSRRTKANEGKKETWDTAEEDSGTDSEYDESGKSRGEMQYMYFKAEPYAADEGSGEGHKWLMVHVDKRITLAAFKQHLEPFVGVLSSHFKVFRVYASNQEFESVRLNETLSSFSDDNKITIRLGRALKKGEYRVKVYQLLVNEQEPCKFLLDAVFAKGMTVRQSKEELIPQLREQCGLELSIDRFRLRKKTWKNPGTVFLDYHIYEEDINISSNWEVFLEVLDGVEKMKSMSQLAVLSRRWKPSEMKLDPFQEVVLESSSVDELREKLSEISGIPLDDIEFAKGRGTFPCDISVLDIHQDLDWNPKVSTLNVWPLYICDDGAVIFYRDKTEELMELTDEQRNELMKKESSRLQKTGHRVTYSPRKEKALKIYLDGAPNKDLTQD
Procedure, shortened: as §1

USP48 = molecular target: T3, USP48 (UniProt Q86UV5)
T3 sequence (whole entry): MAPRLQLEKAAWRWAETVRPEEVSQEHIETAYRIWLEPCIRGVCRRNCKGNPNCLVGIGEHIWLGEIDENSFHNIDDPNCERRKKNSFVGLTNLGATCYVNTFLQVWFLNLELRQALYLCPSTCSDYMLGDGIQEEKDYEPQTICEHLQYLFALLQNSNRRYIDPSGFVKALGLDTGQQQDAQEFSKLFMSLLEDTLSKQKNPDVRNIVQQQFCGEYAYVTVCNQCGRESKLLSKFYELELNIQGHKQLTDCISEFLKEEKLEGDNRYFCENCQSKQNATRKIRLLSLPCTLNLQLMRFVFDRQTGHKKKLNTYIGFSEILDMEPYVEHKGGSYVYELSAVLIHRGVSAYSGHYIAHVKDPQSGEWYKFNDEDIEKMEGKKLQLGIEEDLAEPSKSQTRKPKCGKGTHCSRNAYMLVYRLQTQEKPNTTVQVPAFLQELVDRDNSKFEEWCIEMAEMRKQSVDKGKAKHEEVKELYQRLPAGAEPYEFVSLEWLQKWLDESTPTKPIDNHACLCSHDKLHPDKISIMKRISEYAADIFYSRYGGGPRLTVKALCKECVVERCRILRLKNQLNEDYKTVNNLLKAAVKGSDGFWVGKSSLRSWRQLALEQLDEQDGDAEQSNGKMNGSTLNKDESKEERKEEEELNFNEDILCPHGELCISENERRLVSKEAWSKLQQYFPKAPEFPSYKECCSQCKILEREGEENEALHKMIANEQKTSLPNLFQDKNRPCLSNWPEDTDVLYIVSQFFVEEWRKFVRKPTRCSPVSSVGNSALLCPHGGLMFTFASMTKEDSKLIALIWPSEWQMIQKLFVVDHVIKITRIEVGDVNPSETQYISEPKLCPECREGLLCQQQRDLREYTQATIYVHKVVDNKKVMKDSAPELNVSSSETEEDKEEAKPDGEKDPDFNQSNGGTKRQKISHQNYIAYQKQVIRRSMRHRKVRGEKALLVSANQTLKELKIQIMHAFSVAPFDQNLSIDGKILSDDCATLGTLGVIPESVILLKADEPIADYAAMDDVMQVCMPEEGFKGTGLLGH
Procedure, shortened: as §1

USP5 = molecular target: T4, USP5 (UniProt P45974)
T4 sequence (whole entry): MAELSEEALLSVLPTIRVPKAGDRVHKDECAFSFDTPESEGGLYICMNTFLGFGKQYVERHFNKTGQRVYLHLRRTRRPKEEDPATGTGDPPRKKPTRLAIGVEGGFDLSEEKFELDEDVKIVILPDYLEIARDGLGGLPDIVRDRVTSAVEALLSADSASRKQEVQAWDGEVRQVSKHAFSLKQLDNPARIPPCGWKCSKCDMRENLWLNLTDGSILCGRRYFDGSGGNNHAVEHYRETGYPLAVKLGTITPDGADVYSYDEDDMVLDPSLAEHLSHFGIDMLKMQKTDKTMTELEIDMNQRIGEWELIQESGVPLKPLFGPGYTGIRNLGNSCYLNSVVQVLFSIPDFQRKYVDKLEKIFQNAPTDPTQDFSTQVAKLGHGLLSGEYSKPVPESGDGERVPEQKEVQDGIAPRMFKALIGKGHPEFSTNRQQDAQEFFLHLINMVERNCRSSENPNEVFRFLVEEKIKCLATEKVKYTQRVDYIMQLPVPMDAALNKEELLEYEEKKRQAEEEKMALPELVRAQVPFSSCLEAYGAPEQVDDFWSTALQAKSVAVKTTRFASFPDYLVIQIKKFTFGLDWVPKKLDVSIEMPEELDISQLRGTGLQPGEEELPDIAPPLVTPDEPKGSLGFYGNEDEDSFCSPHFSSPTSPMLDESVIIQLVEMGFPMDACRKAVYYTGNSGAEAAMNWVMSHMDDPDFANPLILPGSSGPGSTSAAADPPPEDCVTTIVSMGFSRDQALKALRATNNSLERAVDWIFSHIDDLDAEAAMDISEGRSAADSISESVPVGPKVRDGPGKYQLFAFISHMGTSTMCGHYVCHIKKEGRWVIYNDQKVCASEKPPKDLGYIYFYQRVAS
Procedure, shortened: as §1

USP54 = USP54 (UniProt Q70EL1)
USP54, sequence (Q70EL1 whole entry): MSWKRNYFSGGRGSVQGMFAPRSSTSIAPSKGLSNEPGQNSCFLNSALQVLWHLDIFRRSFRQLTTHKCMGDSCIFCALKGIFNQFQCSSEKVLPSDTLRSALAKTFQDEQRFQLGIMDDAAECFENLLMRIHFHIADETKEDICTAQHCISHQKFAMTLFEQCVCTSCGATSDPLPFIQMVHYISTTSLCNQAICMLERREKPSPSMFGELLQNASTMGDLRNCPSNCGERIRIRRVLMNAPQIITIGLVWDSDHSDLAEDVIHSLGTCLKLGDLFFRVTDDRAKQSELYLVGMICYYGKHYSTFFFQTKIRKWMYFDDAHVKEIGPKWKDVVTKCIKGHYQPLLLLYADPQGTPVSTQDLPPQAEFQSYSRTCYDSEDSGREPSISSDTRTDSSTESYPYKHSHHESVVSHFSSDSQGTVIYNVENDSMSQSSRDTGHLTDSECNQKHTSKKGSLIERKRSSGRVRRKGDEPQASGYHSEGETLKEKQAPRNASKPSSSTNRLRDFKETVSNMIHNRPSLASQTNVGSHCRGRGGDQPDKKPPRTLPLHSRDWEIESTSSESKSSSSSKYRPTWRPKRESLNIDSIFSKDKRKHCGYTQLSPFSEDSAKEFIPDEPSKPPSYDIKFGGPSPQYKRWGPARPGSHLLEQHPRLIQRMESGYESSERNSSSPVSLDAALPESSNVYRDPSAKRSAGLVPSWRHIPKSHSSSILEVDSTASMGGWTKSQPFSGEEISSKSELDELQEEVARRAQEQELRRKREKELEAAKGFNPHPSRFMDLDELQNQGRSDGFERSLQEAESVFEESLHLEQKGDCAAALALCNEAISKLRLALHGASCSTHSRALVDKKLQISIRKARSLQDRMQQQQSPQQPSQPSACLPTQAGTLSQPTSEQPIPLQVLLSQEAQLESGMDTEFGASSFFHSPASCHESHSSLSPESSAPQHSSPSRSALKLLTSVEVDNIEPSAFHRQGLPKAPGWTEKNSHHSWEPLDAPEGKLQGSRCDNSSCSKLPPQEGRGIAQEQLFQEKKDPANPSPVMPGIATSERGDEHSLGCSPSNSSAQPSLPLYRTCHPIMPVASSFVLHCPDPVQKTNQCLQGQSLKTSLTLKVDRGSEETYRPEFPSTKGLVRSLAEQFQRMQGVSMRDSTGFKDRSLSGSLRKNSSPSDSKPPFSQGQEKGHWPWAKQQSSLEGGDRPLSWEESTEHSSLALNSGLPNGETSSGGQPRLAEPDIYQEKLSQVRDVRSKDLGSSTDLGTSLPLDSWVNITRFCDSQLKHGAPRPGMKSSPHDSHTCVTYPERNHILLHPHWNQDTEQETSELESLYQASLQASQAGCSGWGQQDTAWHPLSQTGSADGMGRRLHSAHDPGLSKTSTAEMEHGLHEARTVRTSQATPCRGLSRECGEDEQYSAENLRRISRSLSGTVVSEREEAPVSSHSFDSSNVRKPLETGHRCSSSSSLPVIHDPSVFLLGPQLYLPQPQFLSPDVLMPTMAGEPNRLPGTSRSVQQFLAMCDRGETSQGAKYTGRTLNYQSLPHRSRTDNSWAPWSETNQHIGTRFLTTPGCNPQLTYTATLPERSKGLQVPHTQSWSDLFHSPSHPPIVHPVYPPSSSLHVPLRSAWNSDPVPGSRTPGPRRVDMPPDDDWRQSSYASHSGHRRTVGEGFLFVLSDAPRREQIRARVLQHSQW
Procedure, shortened: as §1

USP7 = USP7 (UniProt Q93009)
USP7, sequence (Q93009 whole entry, looked up): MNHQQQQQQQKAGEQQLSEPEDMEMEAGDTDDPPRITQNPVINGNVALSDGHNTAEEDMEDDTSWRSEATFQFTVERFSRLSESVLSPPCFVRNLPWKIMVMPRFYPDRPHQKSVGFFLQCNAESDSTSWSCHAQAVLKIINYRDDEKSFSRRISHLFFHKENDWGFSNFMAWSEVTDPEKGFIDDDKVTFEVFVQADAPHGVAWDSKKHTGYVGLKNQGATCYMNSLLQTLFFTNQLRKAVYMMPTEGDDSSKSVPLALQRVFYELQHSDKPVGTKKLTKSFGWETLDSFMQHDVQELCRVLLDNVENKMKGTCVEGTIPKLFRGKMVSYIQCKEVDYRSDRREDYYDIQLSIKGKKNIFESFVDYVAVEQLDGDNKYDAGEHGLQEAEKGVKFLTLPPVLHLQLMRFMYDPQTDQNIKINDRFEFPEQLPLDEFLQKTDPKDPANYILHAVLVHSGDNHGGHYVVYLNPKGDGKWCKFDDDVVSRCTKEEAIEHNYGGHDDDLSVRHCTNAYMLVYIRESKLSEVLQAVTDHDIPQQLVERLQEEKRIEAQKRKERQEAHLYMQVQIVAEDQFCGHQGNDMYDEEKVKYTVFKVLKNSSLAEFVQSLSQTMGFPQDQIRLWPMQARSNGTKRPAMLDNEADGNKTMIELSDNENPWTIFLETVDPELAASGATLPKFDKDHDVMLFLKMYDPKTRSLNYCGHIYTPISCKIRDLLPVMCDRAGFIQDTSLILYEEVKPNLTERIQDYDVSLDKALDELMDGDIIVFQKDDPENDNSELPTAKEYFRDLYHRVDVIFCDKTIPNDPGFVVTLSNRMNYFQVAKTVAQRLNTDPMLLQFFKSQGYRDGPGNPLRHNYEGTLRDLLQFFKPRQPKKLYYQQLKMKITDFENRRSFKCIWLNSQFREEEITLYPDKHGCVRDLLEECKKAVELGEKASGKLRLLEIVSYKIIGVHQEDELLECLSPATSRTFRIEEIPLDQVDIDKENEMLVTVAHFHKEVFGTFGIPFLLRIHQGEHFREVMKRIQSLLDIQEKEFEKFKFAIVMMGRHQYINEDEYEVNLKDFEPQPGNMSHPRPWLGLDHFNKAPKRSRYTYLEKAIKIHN
Procedure, shortened: as §1

USP8 = molecular target: T5, USP8 (UniProt P40818)
T5 sequence (whole entry): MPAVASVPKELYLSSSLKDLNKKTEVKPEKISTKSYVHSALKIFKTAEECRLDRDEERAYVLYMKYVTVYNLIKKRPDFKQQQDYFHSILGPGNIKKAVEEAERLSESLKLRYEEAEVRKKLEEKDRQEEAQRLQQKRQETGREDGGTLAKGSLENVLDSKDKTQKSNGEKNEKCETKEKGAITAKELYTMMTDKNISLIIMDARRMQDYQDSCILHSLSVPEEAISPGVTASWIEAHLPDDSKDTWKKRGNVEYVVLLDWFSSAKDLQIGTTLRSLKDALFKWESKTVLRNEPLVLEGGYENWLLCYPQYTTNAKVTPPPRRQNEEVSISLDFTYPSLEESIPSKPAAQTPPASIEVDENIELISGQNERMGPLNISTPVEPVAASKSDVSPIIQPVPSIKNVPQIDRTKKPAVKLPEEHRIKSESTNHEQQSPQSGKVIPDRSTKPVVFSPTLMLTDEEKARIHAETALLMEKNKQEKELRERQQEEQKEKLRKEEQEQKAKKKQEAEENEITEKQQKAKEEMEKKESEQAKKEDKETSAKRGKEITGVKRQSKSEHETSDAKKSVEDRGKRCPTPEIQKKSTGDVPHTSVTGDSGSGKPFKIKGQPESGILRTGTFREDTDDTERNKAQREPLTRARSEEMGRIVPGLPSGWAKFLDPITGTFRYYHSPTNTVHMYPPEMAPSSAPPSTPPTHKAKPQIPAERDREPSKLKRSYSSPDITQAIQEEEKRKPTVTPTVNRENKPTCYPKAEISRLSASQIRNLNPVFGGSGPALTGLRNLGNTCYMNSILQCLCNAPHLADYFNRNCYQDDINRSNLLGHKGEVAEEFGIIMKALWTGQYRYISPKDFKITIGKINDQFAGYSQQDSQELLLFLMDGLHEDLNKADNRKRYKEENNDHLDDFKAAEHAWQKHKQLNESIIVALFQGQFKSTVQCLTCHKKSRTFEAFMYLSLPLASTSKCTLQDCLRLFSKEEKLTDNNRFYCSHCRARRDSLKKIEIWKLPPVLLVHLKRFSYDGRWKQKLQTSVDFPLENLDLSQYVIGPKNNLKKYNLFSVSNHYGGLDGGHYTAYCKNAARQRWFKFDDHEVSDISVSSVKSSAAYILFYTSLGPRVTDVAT
Procedure, shortened: as §1

Measured: log2 ratio of Biotin-Ahx-Ub-VS probe labelling

O=C(CCl)Nc1ccc(Cl)c(F)c1
inactive: USP42 -0.0407 | USP46 -0.231 | USP47 -0.798 | USP48 -0.731 | USP5 -0.223 | USP54 -0.268 | USP7 -0.646 | USP8 -0.207
